Shown are actives, neighbours in structure and some others; about 2.4% of the full set was active somewhere.
CHRM1 antagonist: antagonists of human M1 muscarinic receptor; P11229; CHO-K1 hM1, Fluo-8 calcium fluorescence, ACh EC80 antagonist; inhibition, % at 3 µM; actives 1.3% (n = 360,000);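 active = percent inhibition above its own plate's cutoff, namely the mean of that plate's compound wells plus 3 SD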;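 also: peak over basal fluorescence ratio during 140 s after agonist addition; 0% = ACh EC80 plus DMSO and 100% = DMSO alone without agonist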
Target sequence (P11229 whole entry, looked up): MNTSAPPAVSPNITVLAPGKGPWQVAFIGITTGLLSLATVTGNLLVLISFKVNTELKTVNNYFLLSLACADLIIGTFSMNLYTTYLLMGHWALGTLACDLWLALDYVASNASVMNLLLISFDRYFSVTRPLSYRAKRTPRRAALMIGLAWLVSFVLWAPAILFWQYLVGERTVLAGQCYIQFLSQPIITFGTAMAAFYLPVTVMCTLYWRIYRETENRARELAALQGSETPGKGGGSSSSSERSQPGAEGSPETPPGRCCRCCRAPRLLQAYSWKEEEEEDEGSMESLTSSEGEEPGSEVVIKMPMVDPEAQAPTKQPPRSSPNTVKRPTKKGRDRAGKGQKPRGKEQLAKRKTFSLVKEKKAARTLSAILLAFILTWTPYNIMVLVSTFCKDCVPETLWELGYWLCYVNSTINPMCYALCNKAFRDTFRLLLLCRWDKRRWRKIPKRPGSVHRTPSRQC
M1 ag: activates human CHRM1 receptor; CHO-K1 hM1, Fluo-8 calcium fluorescence, agonist mode; 0% DMSO, 100% acetylcholine EC100; actives 0.33% (n = 360,000); activation, % at 3 µM; AID 588814; P11229;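 active = activation above the run's mean compound activation plus 3 SD, cut at about 16% in these data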;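 also: peak over basal fluorescence ratio within a 140 s kinetic read after compound addition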
CHO-K1 Ca ag: counter-screen for M1 agonists: effect in parental CHO-K1 cells | Fluo-8 calcium fluorescence; scaled to maximal ATP response, vehicle zero | activation, % at 3 µM | actives 0.48% (n = 360,000); in the data active = activation above about 15%;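 also: untransfected CHO-K1 host cells lacking M1 receptor as counterscreen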
CHO-K1 Ca antag: nonselective inhibitor or artifact in parental CHO-K1 cells. ATP-induced calcium, Fluo-8 fluorescence. inhibition, % at 3 µM. actives 0.6% (n = 360,000). AID 602250;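 active = inhibition above a per-plate cutoff, the plate's mean sample inhibition plus 3 SD, cut at about 24% in these data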;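 also: 0% = DMSO plus EC80 ATP and 100% = DMSO alone without ATP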
M1 PAM parental: counter-screen for M1 PAMs: effect in parental CHO-K1 cells | AID 602247 | activation, % at 3 µM | actives 0.02% (n = 360,000) | ATP EC20, Fluo-8 calcium fluorescence; 0% at ATP EC20, 100% at ATP max;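 active = activation above the run cutoff, the mean activation of all test compounds plus 3 SD, cut at about 40% in these data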;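 also: peak over basal fluorescence ratio in a 140 s read after ATP addition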
M1 PAM: potentiates human M1 receptor response to acetylcholine | actives 0.088% (n = 360,000) | AID 588819 | CHO-K1 hM1, Fluo-8 calcium fluorescence, ACh EC20; 0% = ACh EC20, 100% = maximal ACh | P11229 | activation, % at 3 µM; in the data active = activation above about 19%, passing the limit was not always enough
* marks the source's active call; other numbers are inactive results.

SMILES | CHRM1 antagonist | M1 ag | CHO-K1 Ca ag | CHO-K1 Ca antag | M1 PAM parental | M1 PAM
N/C(=N\NS(=O)(=O)c1ccccc1Cl)c1ccccn1 | -13 | -2 | 0 | -9 | 2 | 7
CCSc1nsc(NC(=O)Nc2ccc(F)cc2F)n1 | 13 | 2 | 9 | 20 | -6 | -6
CN(CC(=O)Nc1ccc(Cl)c(C(F)(F)F)c1)C(=O)c1ccc(OCC2CCCO2)cc1 (stereo not drawn) | -2 | -1 | 3 | -6 | 23 | 8
CSc1ncnc2c1ncn2CCCN1CCN(c2ncccn2)CC1 | 31* | -9 | 1 | -1 | -10 | -16
CC(OC(=O)CNC(=O)c1ccc(Br)cc1)C(=O)NC1CCCCC1C (stereo not drawn) | -12 | 1 | 3 | -3 | 9 | 9
CC1=CC(C)(C)N(C(=O)CCl)c2cc(C)ccc21 | -4 | -6 | 0 | -16 | 12 | 5
O=C(NCC(c1ccco1)N1CCCC1)c1ccc(S(=O)(=O)Nc2ccccc2F)cc1 (stereo not drawn) | 66* | -7 | 3 | 0 | -4 | -25
CN(C)CCC(c1ccccc1)c1ccccn1 (stereo not drawn) | 16 | -7 | 0 | 4 | -9 | -21
O=C(O)c1ccc(-c2ccc(/C=N/Nc3ccc([N+](=O)[O-])cc3)o2)cc1 | 10 | 18* | 10 | 12 | -10 | 2
CCOC(=O)c1sc(=S)n(-c2ccccc2Cl)c1SC | 100* | -11 | 0 | -3 | 4 | -32
Oc1ccc(-c2n[nH]c(C(F)(F)F)c2-c2ccccc2)c(O)c1 | 42* | -3 | 8 | 28* | -4 | -24
O=NN(C(=O)NCc1cccnc1)C1CCCCC1 | 3 | -5 | 0 | 1 | 13 | -4
O=C1OCCN1C(=O)[C@H]1[C@H](c2ccc(Cl)cc2)C(c2ccc(F)cc2)=NN1c1ccccc1 | 15 | -3 | 1 | -15 | 16 | -10
Cc1ccc(CN2CC(C(=O)N3CC=C(c4ccccc4)CC3)CC2=O)cc1 (stereo not drawn) | -1 | -2 | 6 | -14 | 20 | 3
O=[N+]([O-])c1ccc(CS(=O)(=O)c2ccc(Cl)cc2)cc1 | 41* | -8 | 0 | -1 | -10 | -2
COc1ccc(/C=C2\CN(Cc3ccccc3)C/C(=C\c3ccc(OC)cc3)C2=O)cc1 | -8 | -5 | 0 | 4 | 1 | 4
CO/N=C/CC(=O)Nc1ccc(F)cc1F | -30 | -2 | 0 | -25 | 21 | 3
CN1CCC(Oc2ccc(Sc3ccccc3)cc2)CC1 | 11 | 12 | 2 | -6 | 11 | -1
O=C(COC(=O)c1cccc(S(=O)(=O)N2CCCC2)c1)NCc1ccccc1 | -2 | -8 | 0 | -4 | -5 | 10
CN(C)c1nc(Nc2ccc(Cl)cc2)nc(OCC#N)n1 | 9 | -5 | 1 | 27* | -10 | -7
CC(C)(C)OC(=O)N1CCCC(C(=O)Nc2cccc(C(=O)NCCc3ccccc3)c2)C1 (stereo not drawn) | -5 | 9 | 8 | -9 | 14 | 2
O=C(C1CCN(c2nnc(-n3cccc3)s2)CC1)N1CCCCC1 | 21 | -5 | 1 | -15 | 13 | -12
COc1ccc(-c2csc(NC(=O)CSCc3c(C)noc3C)n2)cc1OC | -13 | 1 | 5 | -7 | 6 | -5
O=C(Nc1ccc(F)cc1)Nc1ccc2c(c1)OCO2 | 2 | 4 | 21* | 10 | -11 | 3
O=C(NCc1ccncc1)C(=O)NCc1ccncc1 | -11 | 1 | 0 | -8 | -9 | 11
SMILES | CHRM1 antagonist | M1 ag | CHO-K1 Ca ag | CHO-K1 Ca antag | M1 PAM parental | M1 PAM
Cc1ccc(NC(=O)CSc2nn(-c3ccccc3)c(=S)s2)cc1S(=O)(=O)N(C)C | 25* | -1 | 13 | 29* | -5 | -12
CCOC(=O)C1=C(C)NC2=C(C(=O)CCC2)C1c1ccc(N(C)C)cc1 (stereo not drawn) | 45* | -12 | 0 | -8 | 10 | -32
CC(=O)N1CCN(S(=O)(=O)c2cccc(C(=O)OCC(=O)N(CCC#N)c3ccc(F)cc3)c2)CC1 | -12 | -5 | 1 | -14 | -4 | 11
O=c1c2cc(C(F)(F)F)ccc2sn1-c1ccccc1 | 0 | 16* | 5 | -3 | 11 | -3
CC(=O)c1c(C)oc2ccc(N(C(C)=O)S(=O)(=O)c3cccc4cccnc34)cc12 | 60* | 2 | 12 | 0 | -9 | -25
CC(C)Cc1ccc(CN2CCCC(NC(=O)c3ccnn3C)C2)cc1 (stereo not drawn) | -5 | 0 | 9 | 2 | -7 | -10
N#CC1=C(N)OC2=C(C(=O)CCC2)C1c1ccc2c(c1)OCO2 (stereo not drawn) | 4 | -9 | 0 | 2 | 13 | -3
N#CCCN1CCN(CCC#N)C1=S | 1 | 16* | 1 | -6 | -1 | -3
COC(=O)c1ccc2c(=O)[nH]c(COC(=O)c3c(-c4ccccc4Cl)noc3C)nc2c1 | -14 | -2 | 1 | -6 | 18 | 10
Cc1ccc(Cl)cc1N1CCN(S(=O)(=O)c2ccc3c(c2)NC(=O)C(C)C(=O)N3)CC1 (stereo not drawn) | -6 | -3 | 1 | -1 | 18 | 7
CC(C)(C)C(=O)Nc1ccc(Sc2ccc([N+](=O)[O-])cc2)cc1 | 35* | -6 | 11 | 20 | -7 | -23
O=C(OCc1cn([C@@H]2C[C@H](c3ccccc3)N(Cc3cccs3)C[C@H]2O)nn1)c1ccccc1 | -17 | -5 | 1 | -1 | 0 | 9
CC(C)(C)c1ccc(S(=O)(=O)NNC(=O)C2CCN(Cc3cccc(F)c3)CC2)cc1 | -1 | -5 | 23* | -5 | 25 | 6
CC1=C(C(=O)Nc2ccccc2)C(c2ccco2)C(C#N)=C(SCC(=O)Nc2cccc(C)c2C)N1 (stereo not drawn) | -2 | 0 | 0 | -16 | 5 | 5
CC(=O)Nc1ccc(NC(=O)Cn2cnc3c(nnn3Cc3ccc(F)cc3)c2=O)cc1 | -2 | 16* | 1 | -4 | 15 | 1
CC(C)CC(=O)N1CCC(N(CCc2ccccc2)Cc2ccccc2)CC1 | 57* | -8 | 0 | -14 | 20 | -27
CCOc1ccc(-c2cc(C(=O)Nc3ccc4c(c3)OCCO4)c3ccccc3n2)cc1 | 11 | -2 | 3 | 30* | 5 | 2
Cc1nc(SC(C)C(=O)NC2CCCC2)c2ccccc2n1 (stereo not drawn) | -1 | 0 | 6 | 3 | 16 | 7
N#Cc1ccc(C23CC4(C2)[C@H](CN(P(=O)(c2ccccc2)c2ccccc2)[C@@H]4c2ccccc2)C3c2ccc(Cl)nc2)cc1 (stereo partly drawn) | 15 | -4 | 0 | -10 | -6 | -8
COc1cccc(CN2CCSCC2)c1OC | 13 | -5 | 0 | 25* | -26 | -2
C(=C\c1ccccc1)/CN1CCN(C(c2ccccc2)c2nnnn2C2CCCC2)CC1 (stereo not drawn) | 54* | -5 | 2 | -25 | 17 | -23
CCCCn1c(N)c(N(CCC(C)C)C(=O)c2cc(S(=O)(=O)N3CCOCC3)ccc2F)c(=O)[nH]c1=O | -31 | 2 | 0 | -2 | 6 | 21*
